# Screening data deposited in PubChem by National Center for Advancing Translational Sciences (NCATS).
# Only some compounds are listed: those with a hit (about 2.4% of all), similar ones and a draw of the others.
# D2 ag-1 = activates the human D2 dopamine receptor | activation, % (no concentration beside the values) | DiscoveRx PathHunter D2 beta-arrestin, luminescence, 90 min; 100% = 57 uM dopamine signal | P14416 | 360,000 tested, 0.084% active; in the data active = activation above about 40%
# Target sequence (P14416 whole entry, looked up): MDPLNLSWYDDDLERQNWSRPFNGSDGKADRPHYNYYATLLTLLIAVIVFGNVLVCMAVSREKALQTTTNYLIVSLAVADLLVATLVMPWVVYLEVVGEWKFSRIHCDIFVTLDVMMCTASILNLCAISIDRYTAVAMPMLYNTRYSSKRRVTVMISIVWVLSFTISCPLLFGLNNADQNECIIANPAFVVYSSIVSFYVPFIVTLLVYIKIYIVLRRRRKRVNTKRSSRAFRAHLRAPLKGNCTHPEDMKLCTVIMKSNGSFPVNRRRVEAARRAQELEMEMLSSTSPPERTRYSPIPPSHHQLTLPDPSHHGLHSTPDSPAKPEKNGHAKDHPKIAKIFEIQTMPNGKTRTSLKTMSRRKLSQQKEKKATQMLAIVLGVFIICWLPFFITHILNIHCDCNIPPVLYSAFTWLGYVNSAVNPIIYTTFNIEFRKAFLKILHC
#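 Agonist mode: compounds alone added to overnight-plated D2 PathHunter cells for 90 min at 37 C, with 57 uM final dopamine (EC100) defining full response. Beta-arrestin recruitment detected by chemiluminescent reagent, read after 1 h at ambient temperature.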
# D2 antagonist = antagonists of human D2 dopamine receptor; P14416; HEK293 TREx D2 cells, calcium flux, dopamine EC80; inhibition, % at 10 µM; 340,000 tested, 2% active; in the data active = inhibition above about 30%; inactive = below that, where a call was filed; also: 0% is about no effect
#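 Calcium flux kinetic readout in an inducible HEK293 TREx D2 line plated overnight at 30 C. After 180 s compound exposure, an EC80 dopamine challenge follows with another 180 s kinetic read to detect antagonism.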
# D2 PAM-1 = D2 dopamine receptor (human) potentiation | P14416 | potentiation, % at 10 µM | HEK293 T-REx D2, calcium flux, EC20 dopamine potentiation | 340,000 tested, 0.34% active;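 active = potentiation over 3 SD above the plate norm, cut at about 30% in these data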; also: 0% is about no effect
#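 Tetracycline-induced HEK293 T-REx cells force-coupled to calcium signalling expressed D2; compounds were pin-added after a 10 s baseline, read kinetically 180 s, then an EC20 dopamine challenge followed with a further 180 s calcium read.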
# D2 ag-2 = agonists of human D2 dopamine receptor | 340,000 tested, 0.53% active | activation, % at 2 µM | HEK293 T-REx D2 cells, calcium flux agonist mode | P14416;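 active = activation over 3 SD above normal in the single-dose calcium agonist read, cut at about 30% in these data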; also: 0% is about no effect
#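 Calcium-flux readout, 1 cycle/sec over 180 s following compound pin transfer, in inducible HEK293 Trex D2 cells (force-coupled); dopamine controls included. Positive calcium responses during this window marked compounds as potential agonists.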
# D2 PAM-2 = positive allosteric modulators of human D2 dopamine receptor | 360,000 tested, 0.23% active | potentiation, % (no concentration beside the values) | DiscoveRx D2 beta-arrestin cells, luminescence, 90 min; 100% = 57 uM dopamine signal | P14416; in the data active = potentiation above about 50%
#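 D2 cells co-treated with compound plus 50 nM dopamine (EC20) for 90 min at 37 deg C to detect potentiation. Beta-arrestin recruitment was read as enzyme-fragment luminescence after 1 h at ambient temperature. Full response was set by 57 uM dopamine.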
# * marks the source's active call; other numbers are inactive results; ? = inconclusive; nt = no result shown.
SMILES,D2 ag-1,D2 antagonist,D2 PAM-1,D2 ag-2,D2 PAM-2
CC(C)Cn1c(=O)c2ccccc2n2c(CCC(=O)Nc3ccc(F)c(F)c3)nnc12,nt,nt,2,0,nt
O=C1CCN2C=Nc3cccc4ccc1c2c34,7,11,-6,47*,21
OCCC1CN(Cc2ccc(F)cc2Cl)CCN1CCc1ccccc1 (centres undefined),3,30,-18,0,-24
O=C(Nc1ccccc1C(F)(F)F)c1cc(-c2cccc(O)c2)on1,0,-15,-10,1,-7
CCCCNc1nc2c(c(=O)n(Cc3ccc(Cl)cc3)c(=O)n2C)n1C,nt,nt,10,6,nt
COC(=O)c1ccc(-n2c(C)cc(/C=N/n3cnnc3)c2C)cc1,0,31*,6,1,15
O=C1C(=O)N(C2CCN(C(=O)c3ccccc3F)CC2)CCN1Cc1ccc(F)cc1,nt,nt,6,0,nt
COc1ccc(Br)cc1CNC(=O)CCSCc1ccc(Cl)cc1,nt,nt,-13,-1,nt
CCCCN(C)CC(O)Cn1cc(/C=C/C(=O)c2ccc(OC)c(OC)c2)c2ccccc21 (centres undefined),nt,nt,-5,20,nt
O=C(COC(=O)/C=C/c1cccs1)Nc1ccc(F)cc1,-1,6,11,0,-6
O=C(CCC1CCCCC1)NCCN1C2=NC[C@@H](Cc3ccccc3)N2C[C@H]1Cc1ccc(O)cc1,-4,51*,-24,0,-31
COc1cc(/C=C2\S/C(=N/S(=O)(=O)Cc3ccccc3)NC2=O)c([N+](=O)[O-])cc1OC,-5,nt,1,nt,-15
CC(CNc1ccccc1O)C(=O)O (centres undefined),?,-1,5,0,68*
COc1ccc(Cl)cc1N(C(=O)c1ccco1)C(C(=O)NC1CCCC1)c1ccncc1 (centres undefined),0,39*,7,0,-3
Cc1ccc(Cn2ncc3c(N4CCN(c5ccc(C)cc5)CC4)ncnc32)cc1,-1,0,10,-1,13
O=C(NCC(O)c1ccc([N+](=O)[O-])cc1)Nc1ccccc1 (centres undefined),-3,6,0,0,-12
COc1cc(C(=O)NCCc2sc(-c3ccc(C)cc3)nc2C)cc(OC)c1OC,nt,nt,nt,1,nt
COc1ccccc1NC(=S)NC(=O)Cc1ccc(Cl)cc1,-5,52*,-14,9,3
COC(=O)c1cc(Cl)c(NC(=O)c2cc3ccccc3o2)cc1OC,-1,32*,-5,1,-11
COc1ccccc1OCCC(=O)OCC(=O)Nc1ccc(Br)cc1,-4,91*,-24,0,-9
CC1CCN(C(=O)CCc2ccc(Oc3cc([N+](=O)[O-])cc([N+](=O)[O-])c3)cc2)CC1,?,nt,nt,nt,84*
O=C(c1ccc(=O)[nH]c1)N1CCN(S(=O)(=O)c2ccccc2)CC1,-4,31*,23,0,0
COc1ccc(NC(=S)NCCc2ccccc2)c(C)c1,-2,1,-3,-1,3
Clc1ccc(CN2C3=NCCCN3c3ccccc32)cc1,-10,3,6,1,-6
Cc1cccc(/C=C2/Sc3ccc(C(=O)N4CCOCC4)cc3NC2=O)c1,-4,-29,2,0,-3
SMILES,D2 ag-1,D2 antagonist,D2 PAM-1,D2 ag-2,D2 PAM-2
O=C(N/N=C/c1ccccc1O)C1CC(=O)N(c2ccc(Cl)cc2)C1 (centres undefined),3,35*,-23,0,-19
CCCCN(C(=O)CCN1C(=O)C2CC=CCC2C1=O)c1c(N)n(CCCC)c(=O)[nH]c1=O (centres undefined),-2,nt,nt,nt,-2
CC[C@@H](C(=O)[C@@H](C)[C@@H](O)[C@H](C)CCc1ccc(C)c(O)c1C(=O)O)[C@H]1O[C@](CC)([C@H]2CC[C@](O)(CC)[C@H](C)O2)C[C@@H]1C,?,49*,-20,15,?
COc1cc(OC)c2ccc(=O)oc2c1C(CCN1CCCC(C)C1)c1ccc2c(c1)OCO2 (centres undefined),-2,83*,-18,-1,-22
COc1ccccc1N1CCN(C(=O)C(=O)c2cn(CC(=O)N3CCCCCC3)c3ccccc23)CC1,4,38*,-18,0,-27
Cc1ccc(Cl)cc1Nc1nc2ccccc2c2nncn12,nt,nt,9,0,nt
COc1ccc(C(=O)NCC(=O)N/N=C/c2c(C)[nH]c3ccccc23)cc1,1,53*,-4,-1,-27
CCc1noc(C)c1C(=O)N1CCN(S(=O)(=O)c2ccc(Cl)cc2)CC1,-6,-39,2,0,-2
CCC(C)n1c(NC(=O)c2ccccc2)c(C#N)c2nc3ccccc3nc21 (centres undefined),-6,-6,-7,0,-11
O=C1C=C(C#Cc2ccc(Oc3ccccc3)cc2)C[C@@H](c2ccc(F)cc2)C1,-8,nt,nt,nt,-1
COC(=O)CCC(=O)OC1(C)C(=O)C2=CN(C(CO)CO)C(c3ccc(OC)cc3)=CC2=C(Br)C1=O (centres undefined),nt,30*,-10,3,nt
Cc1cc([N+](=O)[O-])ccc1NC(=O)/C=C/c1cccs1,-3,44*,-20,-1,-27
CCN=c1scc(C)n1/N=C/c1cc(Br)c(O)c(Br)c1,-2,-18,-4,0,-1
CC(S(=O)(=O)c1ccccc1)S(=O)(=O)c1ccccc1,-7,nt,nt,nt,-7
CN(c1ccccc1)S(=O)(=O)c1ccc(Cl)c(C(=O)NC2=NCCS2)c1,3,-11,31*,-1,8
O=C(NC1CCN(Cc2ccc3ccccc3c2)CC1)c1ccccc1,-3,51*,-23,-2,-34
CCOc1cc2[nH]c(=O)n(CCCCC(=O)N3CCN(c4cccc(Cl)c4)CC3)c(=O)c2cc1OCC,nt,nt,-10,nt,nt
CCS(=O)(=O)Nc1cc2c3c(c1)CCC(=O)N3CCC2,3,4,27,0,-3
O=Cc1cc(Cl)ccc1OCCN1CCC(Cc2ccccc2)CC1,-2,51*,-19,1,-15
COc1ccc(S(=O)(=O)N2CCC(NC(=O)OCc3c(Cl)cccc3Cl)CC2)cc1,-2,35*,5,1,-7
O=C1[C@H]2[C@@H](c3ccc(F)cc3)N3C(=O)N(c4cccc(Br)c4)C(=O)[C@@]3(Cc3ccccc3)[C@H]2C(=O)N1C1CCCCC1,0,41*,-4,1,-14
CCCCn1c2ccccc2c2nnc(SCC(=O)NC3=NN=C(c4ccccc4)CS3)nc21,nt,70*,7,0,nt
CCc1sc(C(=O)Nc2cc(Cl)ccc2N2CCCCC2)cc1C,-1,6,-1,-1,-2
CCN(CC)c1ccc(NC2=C(Cl)C(=O)c3ccccc3C2=O)cc1,10,13,1,0,60*
CCOc1ccc(-c2cc(C(=O)NCc3ccccc3Cl)c3ccccc3n2)cc1,nt,nt,nt,0,nt
SMILES,D2 ag-1,D2 antagonist,D2 PAM-1,D2 ag-2,D2 PAM-2
O=C1CC(c2ccccc2)CN1C(=O)c1cccnc1 (centres undefined),-5,2,4,0,-8
CCOC(=O)[C@@H]1[C@H]2COc3ccc(Br)cc3[C@H]2N2C(=O)N(c3ccc(Br)cc3)C(=O)[C@]12C,1,-4,-11,0,-27
COCCn1c(SCC(=O)Nc2sc(C)c(C)c2C#N)nnc1-c1ccc(OC)cc1,1,4,-23,-2,-4
c1coc(CNc2nc(-c3ccncc3)cs2)c1,2,nt,32*,nt,13
Cc1ccc(CCNC(=O)C2CC(=O)N(C3CCCCC3)C2)cc1 (centres undefined),-2,3,-5,1,-7
NS(=O)(=O)c1ccc(NC(=O)/C=C/c2cccc(Cl)c2)cc1,6,35*,-11,0,-10
